# Data published in article PMC4336329 (PLoS ONE, 2015).
# Among all 310,000 compounds or so, about 14,000 (4.5%) showed an effect of 50% or more. Effects have a minus sign here. Only a selection was taken, and strong results are over-represented in it overall.
# Molecular target: human ether-à-go-go-related gene (hERG) potassium channel (human, UniProt Q12809)
# Experiment: primary screen, population patch clamp on CHO cells stably expressing hERG; higher = less effect of the substance
# 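Also: peak tail current of the secondary pulse compared with the same well before compound.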
# human ether-à-go-go-related gene (hERG) potassium channel, sequence (Q12809 whole entry, looked up): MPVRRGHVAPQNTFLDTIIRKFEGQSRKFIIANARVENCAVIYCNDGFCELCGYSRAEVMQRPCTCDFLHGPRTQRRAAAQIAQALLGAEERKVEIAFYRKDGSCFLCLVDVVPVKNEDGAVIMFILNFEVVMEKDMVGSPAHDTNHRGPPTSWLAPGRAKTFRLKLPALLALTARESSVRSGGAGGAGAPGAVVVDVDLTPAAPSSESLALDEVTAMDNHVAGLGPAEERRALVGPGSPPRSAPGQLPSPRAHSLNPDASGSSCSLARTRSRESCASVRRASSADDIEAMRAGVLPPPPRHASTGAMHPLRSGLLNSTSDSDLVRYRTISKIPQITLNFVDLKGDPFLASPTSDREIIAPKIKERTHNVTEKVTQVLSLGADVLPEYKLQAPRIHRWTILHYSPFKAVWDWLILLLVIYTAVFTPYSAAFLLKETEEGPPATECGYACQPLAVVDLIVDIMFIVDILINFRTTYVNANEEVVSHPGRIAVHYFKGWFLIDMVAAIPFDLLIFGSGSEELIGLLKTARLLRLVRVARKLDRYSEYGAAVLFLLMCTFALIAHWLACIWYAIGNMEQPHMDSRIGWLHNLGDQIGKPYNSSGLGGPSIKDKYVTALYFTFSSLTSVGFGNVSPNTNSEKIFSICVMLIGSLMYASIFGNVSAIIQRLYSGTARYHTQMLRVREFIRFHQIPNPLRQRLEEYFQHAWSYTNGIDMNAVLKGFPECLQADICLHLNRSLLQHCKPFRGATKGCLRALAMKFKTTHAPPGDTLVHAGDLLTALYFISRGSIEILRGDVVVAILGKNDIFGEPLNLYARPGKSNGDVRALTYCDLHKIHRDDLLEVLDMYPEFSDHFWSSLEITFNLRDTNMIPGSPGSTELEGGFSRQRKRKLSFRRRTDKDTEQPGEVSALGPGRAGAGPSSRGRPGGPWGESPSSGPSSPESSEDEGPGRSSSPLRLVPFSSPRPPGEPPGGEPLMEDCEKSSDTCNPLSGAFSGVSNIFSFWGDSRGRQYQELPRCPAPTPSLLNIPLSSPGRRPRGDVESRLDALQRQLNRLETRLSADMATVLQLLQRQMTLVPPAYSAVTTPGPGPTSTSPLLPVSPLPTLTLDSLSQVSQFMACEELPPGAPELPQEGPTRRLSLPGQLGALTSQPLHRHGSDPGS
row,Structure (SMILES),"hERG current change (%, negative = inhibition) at 10uM [%]"
1,CCCc1nnc(NC(=O)CN2CCN(C)CC2)s1.Cl,-1.91
2,CCN1C=C(Cc2cccs2)C2=C(C1)C(c1cccs1)C(C#N)=C(N)O2 (centres unmarked),-16.8
3,COc1cc(/C=N/NC(=O)NC23CC4CC(CC(C4)C2)C3)ccc1O,-34.3
4,O=C(c1ccc(Cl)cc1)N1CCN(C(=O)C2CCCCC2)CC1,-2.89
5,N/C(=N\c1nc2ccccc2o1)NC(=O)c1ccc(Cl)cc1,35.6
6,N#CSCC(=O)c1cccc2ccccc12,-24.8
7,O=C(O)CCSc1nnc(SCC(=O)NCC(F)(F)F)s1,7.55
8,Fc1ccc(-c2csc(N3CCSCC3)n2)cc1,17.6
9,CN1CCN(CC(=O)Nc2ccc(OC(F)(F)F)cc2)CC1.Cl,-65.1
10,C/C=C/c1ccc(OCCCNC(C)CC)c(OC)c1.O=C(O)C(=O)O (centres unmarked),-14
11,N#Cc1cn(-c2ccccc2)nc1-c1ccc2c(c1)OCCO2,11.8
12,COc1ccc(CCN(C)Cc2ccc(F)cc2F)cc1OC,-0.788
13,CCN(CC)CCNC(=O)c1ccc(NC(=O)c2ccc(F)cc2)cc1,-43.6
14,COc1ccc(-c2oc(=O)c3cc(OC)c(OC)cc3c2C(F)(F)F)cc1,23.7
15,CCOC(=O)Cc1cc(=O)n2[nH]cc(-c3cccc(Br)c3)c2n1,35.6
16,CC(C)Oc1ccc(CNCCC2(C(C)C)CCOC(C)(C)C2)cc1 (centres unmarked),-45.4
17,COc1ccc2[nH]c3c(c2c1)CCN1C(=O)N([C@@H](C)C(=O)NCc2ccco2)C(=O)[C@]31C,-53.8
18,COCC1CCN(Cc2nc(COc3ccccc3)no2)C1 (centres unmarked),12.3
19,C=CCn1cccc(C(=O)Nc2ccc(C)c(Cl)c2)c1=O,10
20,CC(C)(O)C#Cc1ccc(C(=O)Nc2ccc3c(c2)OCO3)s1,22.7
21,CC1(OC(=O)C2CCCC2)C(=O)C=C2C=C(c3ccsc3)N(CC3CC3)C=C2C1=O (centres unmarked),-11.8
22,CCN1CCN(c2nnc(-c3ccc(F)cc3)c3ccccc23)CC1,-48.4
23,COc1cccc(-c2nn(-c3ccccc3)cc2/C=C(\C#N)C(=O)NCCCn2ccnc2)c1,-38.8
24,COc1ccc(-c2csc(NC(C)=O)n2)cc1OC,5.13

row,Structure (SMILES),"hERG current change (%, negative = inhibition) at 10uM [%]"
1,CCOc1ccc(CN2CCCC(N3CCN(c4ccc(OC)cc4)CC3)C2)cc1 (centres unmarked),-64
2,O=C1CN(C(=O)CCN2CCOCC2)C(c2ccccc2)c2cc(Br)ccc2N1 (centres unmarked),-60.5
3,O=C(O)c1ccc(NS(=O)(=O)c2ccc3c(c2)OCCCO3)cc1,4.23
4,CCCCSc1nnc(-c2ccccc2)c2ccccc12,-37.3
5,CCN(CC)S(=O)(=O)c1cc(C(=O)Nc2cccnc2)ccc1Cl,-67.9
6,C/C(CC(=O)Nc1ccccn1)=N\NC(=O)Cc1cccc2ccccc12,1.01
7,CCCCC(CC)CNC(=O)C1C2C=CC(C2)C1C(=O)O (centres unmarked),-4.63
8,COc1ccc(-n2c(SCC(=O)OC(C)C)nnc2-c2ccccn2)cc1,-14.4
9,COc1ccccc1C1CCN(Cc2ccccc2Cl)CC1,-3.3
10,CC1=NNC(=O)C1C(c1cccc(O)c1)C(C#N)C#N (centres unmarked),14.3
11,Cc1cc2oc(=O)cc(CN3CCN(Cc4ccc5c(c4)OCO5)CC3)c2cc1C,-17.2
12,COc1ccc(S(=O)(=O)N2CCOC23CCN(S(=O)(=O)c2ccc([N+](=O)[O-])cc2)CC3)cc1,-62
13,COC(=O)c1ccccc1C(=O)N1CCCC(CNC(=O)c2ccc(F)cc2)C1 (centres unmarked),11.2
14,Cc1ccc(NC(=S)N2CCN(C(=O)C3CCCO3)CC2)cc1 (centres unmarked),17.8
15,O=C(OCC(=O)N1CCN(C(=O)c2ccco2)CC1)c1cccc(S(=O)(=O)N2CCc3ccccc32)c1,-84
16,CCc1cccc(NC(=O)CCc2c(C)nn(-c3ccc(N4CCOCC4)nn3)c2C)c1,-51.4
17,NC(=O)C1CCN(C(=O)c2ccc3c(c2)S(=O)(=O)c2ccccc2C3=O)CC1,2.8
18,COc1ccc(-n2c(-c3ccc(Br)cc3)c[n+]3c2CCCCC3)cc1.[Br-],-80.3
19,COc1ccccc1C(=O)C1CCCN(C(=O)c2cc(CC(C)C)nc(C)n2)C1 (centres unmarked),-60.5
20,CCOc1ccc(NC(=O)c2sc3nc(C)nc(N4CCOCC4)c3c2C)cc1,-50.7
21,COc1ccc(S(=O)(=O)N2CCC(C(=O)N3CCc4ccccc4C3)CC2)cc1C,-19.7
22,COc1ccc2c(c1)c(CC(=O)Nc1cccc(S(N)(=O)=O)c1)c(C)n2C(=O)c1ccc(Cl)cc1,1.02
23,CCOC(=O)c1sc(NC(=S)NC(=O)C23CC4CC(CC(C4)C2)C3)cc1C,20.2
24,Cc1nc(N2CCN(c3ccccn3)CC2)c2c(C)c(C(=O)Nc3ccc(Cl)cc3)sc2n1,-7.01

row,Structure (SMILES),"hERG current change (%, negative = inhibition) at 10uM [%]"
1,O=[N+]([O-])c1ccc(N2CCCCC2)c2ncccc12,-23.7
2,COC(=O)c1sc(NC(=O)COc2cccnc2[N+](=O)[O-])c(C(=O)OC)c1C,3.81
3,O=C(Nc1cccc(-c2ccc(N3CCCCC3)nn2)c1)C(F)(F)F,-8.5
4,Oc1c(C(c2ccco2)N2CCC3(CC2)OCCO3)sc2ncnn12 (centres unmarked),1.38
5,Cc1nc(C)n(CCNC(=O)c2ccco2)n1,27
6,Cc1csc2ncc(C(=O)N3CCc4ccccc43)c(=O)n12,15.1
7,Cn1cc(Br)c(C(=O)Nc2sc3c(c2C(N)=O)CCC3)n1,18.4
8,O=c1cc(CN2CCN(c3cccc(Cl)c3)CC2)c2cc3c(cc2o1)CCCC3,15.8
9,Cc1cc(-n2c(SCc3ccccc3F)nc3n[nH]c(C)c3c2=N)ccc1Cl,15.8
10,CN1C(C(=O)NCC2CC2)CC2Cn3c(nc4ccccc43)C21 (centres unmarked),15.5
11,CCCc1cc(=O)n2nc(N3CCC(C(=O)NCc4ccco4)CC3)sc2n1,-44.4
12,Cc1ccc(NC(=S)N(CCCN2CCN(C)CC2)Cc2cccs2)cc1,-51.3
13,Cc1ccc[n+](CC(=O)Nc2ccc([N+](=O)[O-])cc2)c1.[Cl-],10.9
14,CCCC(=O)N1CCC(CCC(=O)NC2CC2)CC1,7.63
15,O=C(Cc1ccc(Cl)c(Cl)c1)N/N=C/c1cccnc1,-40
16,c1ccc(C[C@H]2CN=C(Nc3ccccc3)N2CCC2CCCC2)cc1,-70.4
17,O=C(COc1ccccc1-c1ccccc1)NCc1ccco1,-28
18,CC(c1ccccc1)n1c(-c2ccccc2F)n[nH]c1=S (centres unmarked),-11.9
19,CC(C)(C)OC(=O)N1CCN(C(=O)c2[nH]cnc2C(=O)Nc2ccon2)CC1,9.6
20,CC(C)c1ccc(NC(=S)N(C)CCc2ccccn2)cc1,-8.91
21,CS(=O)(=O)Nc1ccc(C2=NN(C(=O)c3cccc(F)c3)C(c3cccs3)C2)cc1 (centres unmarked),-53.8
22,CCc1ccccc1S(=O)(=O)Cc1ccc(C(=O)NCc2cccs2)o1,-22.5
23,CCn1c(CNC(=O)COc2ccc(C(C)C)cc2)nnc1SCC(=O)Nc1ccccc1F,-60.1
24,Cc1nc(C(=O)O)nn1-c1ccc([N+](=O)[O-])cc1,2.84

row,Structure (SMILES),"hERG current change (%, negative = inhibition) at 10uM [%]"
1,NC(=O)CC(NC(=O)c1ccccc1)c1ccc(NCC2CC2)c([N+](=O)[O-])c1 (centres unmarked),-35.3
2,CCCOC(=O)c1ccc(NC(=O)c2cc(OC)c(OC)c(OC)c2Br)cc1,8.82
3,O=C(Nc1cccc(Cl)c1)NC1CCCCC1,8.14
4,O=C(/C=C/c1ccc2ccccc2n1)N1CCN(c2ccccc2)CC1,-52.1
5,COc1ccc(CCCC(=O)Nc2cc(C)ccc2OC)cc1,-14.2
6,CCn1c(=N)n(CCO)c2ccccc21.Cl,5.84
7,CN1CCN(c2oc(-c3ccccc3Cl)nc2S(=O)(=O)c2ccccc2)CC1,-47.9
8,Cc1ccc(C(=O)N2CCC3(CC2)NCCc2[nH]cnc23)cc1,-53.9
9,O=C(CN1C(=O)NC2(CCCCC2)C1=O)Nc1cc(C(F)(F)F)ccc1N1CCCCC1,-1.7
10,CCOc1ccc2nc(N(CCN(C)C)C(=O)c3cc4ccccc4cc3OC)sc2c1.Cl,1.72
11,COc1ccc(C(=O)Nc2ccc(NC(=O)C(C)C)nc2)cc1,18.9
12,O=C(/C=C/c1cccs1)N1CCN(c2ccccc2)CC1,1.88
13,COc1ccc(-c2nc(SC)n(C(=O)c3ccco3)n2)cc1,13.7
14,COc1ccccc1C(=O)NCCC(=O)N(Cc1ccco1)Cc1cccs1,-21.3
15,O=C(CCc1nnc2ccc(NCc3ccc(F)cc3)nn12)N1CCC2(CC1)OCCO2,-0.229
16,O=C(CSc1ccc2nnc(-c3cccnc3)n2n1)c1ccccc1,-70
17,COc1ccccc1N1CCN(Cc2ccccc2)CC1.O=C(O)C(=O)O,-7.21
18,C=CCOc1ccccc1CN1CCC(Oc2ccc(C(=O)N3CCCC3)cc2)CC1,-41.8
19,COc1ccc(-c2nc(CN3CCN(c4ncnc5ccccc45)CC3)c(C)o2)c(OC)c1,-66.8
20,Cc1cc(C)cc(N(C(=O)Cc2cccs2)C(C(=O)NC2CCCC2)c2ccc(C)o2)c1 (centres unmarked),2.77
21,CC(C)(C)c1ccc(CN(Cc2ccccc2)C(c2ccccn2)c2nnnn2C(C)(C)C)cc1 (centres unmarked),2.44
22,Cc1ccccc1S(=O)(=O)Cc1ccc(C(=O)NCCN(C)Cc2ccccc2)o1,-48.5
23,CC(Nc1ccc(F)cc1)=[N+](C)CCNS(=O)(=O)c1ccc(Cl)cc1.[I-],-68.4
